# This is part of a sample that, as a whole, favours compounds with a hit. Of some 83,000 tested, about 20% had one in any assay.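 Treatment: one concentration, 48 hours, 96-well format. Scoring: percent growth, with anything below 10 considered active.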 Values without a mark were called inactive. The source made the active and inactive calls.
# Test system: PC-3 prostate
# Assay: NCI-60 one-dose screen, 48 h (100 = growth as untreated, 0 = no growth, -100 = all killed)
# Conditions: 10 µM unless noted
row,SMILES,growth
1,N#Cc1c(-c2ccc(Cl)cc2)nc(SCc2ccc(F)cc2)nc1N1CCNCC1,53.8%
2,Clc1ccc(-c2cn3cc(Cc4ccc(Cl)c(Cl)c4)sc3n2)cc1,81.6%
3,COc1ccc(/C=N/NC(=O)c2[nH]c3ccc(Br)cc3c2-c2ccccc2)o1,22.6%
4,O=C(Nc1nc2ccc(O)cc2s1)c1cccc(C(F)(F)F)c1,58.2%

# Test system: SK-MEL-5 melanoma
# Assay: as above
# Conditions: 10 µM unless noted
row,SMILES,growth
1,Cn1cc(-c2cc(N)n3nc(-c4cn(C)c5ccc(F)cc45)cc3n2)c2cc(F)ccc21,104%
2,CCCC(=O)NC(c1ccc(N(CC)CC)cc1)c1cc(C)c2cccnc2c1O (stereo not given),-19.8% (active)
3,COC(=O)C1CCCN(S(=O)(=O)/N=C2\NC(=O)NC2=C(Cl)Cl)C1 (stereo not given),101%
4,O=C(N/N=C/c1ccc([N+](=O)[O-])s1)c1[nH]c2ccc(Br)cc2c1-c1ccccc1,-76.6% (active)
5,C=C1CC[C@H]2[C@@](C)(CCC3OC(c4ccc(OCc5cn(C6CC(OC(C)=O)C(OC(C)=O)C(COC(C)=O)O6)nn5)cc4)OC[C@]32C)[C@@H]1/C=C/C1=CCOC1=O (stereo not given in full),0.123% (active)
6,COc1ccc([C@@H]2c3[nH]c4ccccc4c3CC3C(=O)N(C4CCN(Cc5c(F)cccc5F)CC4)CC(=O)N32)c(OC)c1 (stereo not given in full),-9.17% [5.26 µM] (active)
7,O=C(N/N=C/c1ccc(Br)s1)c1[nH]c2ccc(Br)cc2c1-c1ccccc1,-27.3% (active)
8,O=C1c2c(c3c4cccnc4[nH]c3c3ccc4ccccc4c23)C(=O)N1CCO,81.4%
9,Nc1c(C(=O)Nc2ccc(C(F)(F)F)cc2)sc2nc(-c3cnccn3)cc(-c3cccs3)c12,90.1%
10,CN(C)c1ccc(/C=c2\sc3nc4ccccc4n3c2=O)cc1,101%
11,CN(C)c1ccc(/C=C2\Cc3c(F)ccc(Br)c3C2=O)cc1,96.4%
12,CN1CCN(Cc2ccc(NC(=O)c3cncc(C#Cc4cnc5ccc(N6CCSCC6)nn45)c3)cc2C(F)(F)F)CC1,7.81% (active)
13,COc1cc(/C=C/C(=O)c2ccc(C)cc2)ccc1Oc1nc(NCCO)nc(N2CCOCC2)n1,43.7%
14,O=C(CSc1nnc(-c2ccc3nc(-c4ccc(Cl)cc4)[nH]c3c2)o1)Nc1ccc(C(=O)/C=C/c2ccc(Cl)cc2)cc1,93.7%
15,C#Cc1nc(C2=C(C)C(=N\O)/C(=N/O)C2)cs1,99%
16,CC(O)C(NC(=O)C1CCCN1C(=O)CNC(=O)C1CC(=O)NCC(=O)NC(Cc2c[nH]c3ccccc23)C(=O)NC(Cc2ccc(O)cc2)C(=O)NCC(=O)NC(CO)C(=O)NC(CCC(N)=O)C(=O)NC(Cc2c[nH]c3ccccc23)C(=O)N1)C(=O)NCC(=O)NC(CCC(N)=O)C(=O)NC(CCCNC(=N)N)C(=O)NC(CC(=O)O)C(=O)O (stereo not given),101%
17,NS(=O)(=O)c1cccc(Nc2nc(SCC(=O)c3ccc([N+](=O)[O-])cc3)nc3ccccc23)c1,7.52% (active)
18,Cn1ccnc1C(=O)/C=C/c1ccc(NC(=O)Nc2ccccc2)cc1,77.9%
19,CN(C)S(=O)(=O)c1oc(-c2ccccc2)nc1C#N,93.1%
20,O=C1Nc2cc(Cl)ccc2/C1=C\c1ccc(OCc2ccc(Br)cc2F)cc1,-12.1% (active)
21,COc1cc(/C=C/C(=O)c2cc(OC)c(OC)c(OC)c2)ccc1OCc1ccccc1,63.2%
22,NC(=O)c1cc(-c2ccc3ncnc(N4CCc5cc(F)c(Cl)cc54)c3c2)cnc1N,52.1%
23,Cn1ccnc1C(=O)/C=C/c1ccc(NC(=O)Nc2ccc(F)cc2)cc1,77.8%
24,O=C(CCN1C(=O)/C(=C/c2ccccc2)SC1=S)N1CCOCC1,99.5%
25,N#Cc1c(-c2ccc(Cl)cc2)nc(SCc2ccc(F)cc2)nc1N1CCNCC1,62.5%
26,Clc1ccc(-c2cn3cc(Cc4ccc(Cl)c(Cl)c4)sc3n2)cc1,38.2%
27,COc1ccc(/C=N/NC(=O)c2[nH]c3ccc(Br)cc3c2-c2ccccc2)o1,-29% (active)

# Test system: UACC-62 melanoma
# Assay: as above
# Conditions: 10 µM unless noted
row,SMILES,growth
1,Cc1ccc2c(n1)C(=O)C(Cl)=C(Nc1cccc(C(C)C)c1)C2=O,87.1%
2,Cn1cc(-c2cc(N)n3nc(-c4cn(C)c5ccc(F)cc45)cc3n2)c2cc(F)ccc21,62.5%
3,Cn1c(SCC(=O)c2cccs2)nc2ccccc2c1=O,92.6%
4,CCCC(=O)NC(c1ccc(N(CC)CC)cc1)c1cc(C)c2cccnc2c1O (stereo not given),8.31% (active)
5,COC(=O)C1CCCN(S(=O)(=O)/N=C2\NC(=O)NC2=C(Cl)Cl)C1 (stereo not given),94%
6,O=C(N/N=C/c1ccc([N+](=O)[O-])s1)c1[nH]c2ccc(Br)cc2c1-c1ccccc1,17.6%
7,C=C1CC[C@H]2[C@@](C)(CCC3OC(c4ccc(OCc5cn(C6CC(OC(C)=O)C(OC(C)=O)C(COC(C)=O)O6)nn5)cc4)OC[C@]32C)[C@@H]1/C=C/C1=CCOC1=O (stereo not given in full),70.5%
8,COc1ccc([C@@H]2c3[nH]c4ccccc4c3CC3C(=O)N(C4CCN(Cc5c(F)cccc5F)CC4)CC(=O)N32)c(OC)c1 (stereo not given in full),78.9% [5.26 µM]
9,O=C(N/N=C/c1ccc(Br)s1)c1[nH]c2ccc(Br)cc2c1-c1ccccc1,41.7%
10,O=C1c2c(c3c4cccnc4[nH]c3c3ccc4ccccc4c23)C(=O)N1CCO,46.5%
11,Nc1c(C(=O)Nc2ccc(C(F)(F)F)cc2)sc2nc(-c3cnccn3)cc(-c3cccs3)c12,84.6%
12,CSc1ccc2c(c1)N(C(=O)/C(C#N)=C/c1c[nH]c3ccccc13)c1ccccc1S2,41.8%
13,Cc1cc(C(=O)Nc2sc3c(c2C(N)=O)CCC(=O)C3)ccc1OCCN1CCCCC1,100%
14,CN(C)c1ccc(/C=c2\sc3nc4ccccc4n3c2=O)cc1,96.5%
15,CN(C)c1ccc(/C=C2\Cc3c(F)ccc(Br)c3C2=O)cc1,83.3%
16,CN1CCN(Cc2ccc(NC(=O)c3cncc(C#Cc4cnc5ccc(N6CCSCC6)nn45)c3)cc2C(F)(F)F)CC1,-30.5% (active)
17,COc1cc(/C=C/C(=O)c2ccc(C)cc2)ccc1Oc1nc(NCCO)nc(N2CCOCC2)n1,53.4%
18,O=C(CSc1nnc(-c2ccc3nc(-c4ccc(Cl)cc4)[nH]c3c2)o1)Nc1ccc(C(=O)/C=C/c2ccc(Cl)cc2)cc1,83.2%
19,C#Cc1nc(C2=C(C)C(=N\O)/C(=N/O)C2)cs1,91.8%
20,CCOc1ccc2nc(NC(=O)c3ccc(C(F)(F)F)cc3)sc2c1,99.1%

row,SMILES,growth
1,CC(O)C(NC(=O)C1CCCN1C(=O)CNC(=O)C1CC(=O)NCC(=O)NC(Cc2c[nH]c3ccccc23)C(=O)NC(Cc2ccc(O)cc2)C(=O)NCC(=O)NC(CO)C(=O)NC(CCC(N)=O)C(=O)NC(Cc2c[nH]c3ccccc23)C(=O)N1)C(=O)NCC(=O)NC(CCC(N)=O)C(=O)NC(CCCNC(=N)N)C(=O)NC(CC(=O)O)C(=O)O (stereo not given),94.9%
2,CC1=C(C)C(=O)C(Nc2ccccc2)=C(Cl)C1=O,90.3%
3,CO/N=C1\CCc2c(sc(NC(=O)c3cccc(C(F)(F)F)c3)c2C(N)=O)C1,76.8%
4,COc1ccc(CNS(=O)(=O)/N=C2\NC(=O)NC2=C(Cl)Cl)cc1,27.4%
5,NS(=O)(=O)c1cccc(Nc2nc(SCC(=O)c3ccc([N+](=O)[O-])cc3)nc3ccccc23)c1,-12.7% (active)
6,Cn1ccnc1C(=O)/C=C/c1ccc(NC(=O)Nc2ccccc2)cc1,38.5%
7,CCOC(=O)c1sc(N)c(C(=O)OCC)c1C,57.7%
8,CN(C)S(=O)(=O)c1oc(-c2ccccc2)nc1C#N,97.9%
9,O=C1Nc2cc(Cl)ccc2/C1=C\c1ccc(OCc2ccc(Br)cc2F)cc1,-74.3% (active)
10,COc1cc(/C=C/C(=O)c2cc(OC)c(OC)c(OC)c2)ccc1OCc1ccccc1,38.8%
11,NC(=O)c1cc(-c2ccc3ncnc(N4CCc5cc(F)c(Cl)cc54)c3c2)cnc1N,26%
12,COc1ccc(NC2=C(Cl)C(=O)C(C)=C(C)C2=O)cc1OC,81.2%
13,Cn1ccnc1C(=O)/C=C/c1ccc(NC(=O)Nc2ccc(F)cc2)cc1,46.3%
14,O=C(CCN1C(=O)/C(=C/c2ccccc2)SC1=S)N1CCOCC1,78.8%
15,Cc1ccc(CNS(=O)(=O)/N=C2\NC(=O)NC2=C(Cl)Cl)cc1,77.3%
16,N#Cc1c(-c2ccc(Cl)cc2)nc(SCc2ccc(F)cc2)nc1N1CCNCC1,95%
17,Clc1ccc(-c2cn3cc(Cc4ccc(Cl)c(Cl)c4)sc3n2)cc1,18.2%
18,COc1ccc(/C=N/NC(=O)c2[nH]c3ccc(Br)cc3c2-c2ccccc2)o1,43.7%
19,O=C(Nc1nc2ccc(O)cc2s1)c1cccc(C(F)(F)F)c1,45.6%

# From PubChem BioAssay (NCI)
